According to PubChem BioAssay AID1159580 (chemical genetic matrix, 2015):
About 2,000 (36%) of roughly 5,500 compounds were called active. Not shown: some 18% with an inconclusive outcome. This is one part of the list. A number with no mark means an inactive call. Rule as the data show it: active = normalized growth mostly below about 0.91 (no sharp cut-off); inconclusive = no clear call, values can overlap the other calls; inactive = mostly above about 0.92.

Assay: chemical genetic growth profiling, strain panel (AID 1159580);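 also: tested at 20 µM; growth read once vehicle control cultures reached saturation at 30 °C; 1 = growth at the plate median or of vehicle wells; lower values mean less growth of the strain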
Settings: growth OD

With `Fc1ccc(C(c2ccccc2)(c2ccccc2F)n2ccnc2)cc1` (stereo unspecified) the normalized growth (S. cerevisiae deletion strains, locus YAL013W, strain DEP1, hits give low values) was 0.0872 (active), the normalized growth (S. cerevisiae deletion strains, locus YBR021W, strain FUR4, hits give low values) was 0.19 (active) and the normalized growth (S. cerevisiae deletion strains, locus YBR229C, strain ROT2, hits give low values) was 0.0785 (active). For the same molecule, the normalized growth (S. cerevisiae deletion strains, locus YCL029C, strain bik1, hits give low values) was 0.0815 (active), the normalized growth (S. cerevisiae deletion strains, locus YDL035C, strain GPR1, hits give low values) was 0.0631 (active) and the normalized growth (S. cerevisiae deletion strains, locus YDL074C, strain BRE1, hits give low values) was 0.147 (active). The normalized growth (S. cerevisiae deletion strains, locus YDL101C, strain DUN1, hits give low values) was 0.0698 (active), the normalized growth (S. cerevisiae deletion strains, locus YDL134C, strain PPH21, hits give low values) was 0.0588 (active) and the normalized growth (S. cerevisiae deletion strains, locus YDL185W, strain tfp1, hits give low values) was 0.0581 (active). The normalized growth (S. cerevisiae deletion strains, locus YDL192W, strain arf1, hits give low values) was 0.0867 (active), the normalized growth (S. cerevisiae deletion strains, locus YDR101C, strain arx1, hits give low values) was 0.0775 (active) and the normalized growth (S. cerevisiae deletion strains, locus YDR150W, strain NUM1, hits give low values) was 0.0798 (active). The normalized growth (S. cerevisiae deletion strains, locus YDR162C, strain NBP2, hits give low values) was 0.0536 (active), the normalized growth (S. cerevisiae deletion strains, locus YDR318W, strain mcm21, hits give low values) was 0.082 (active) and the normalized growth (S. cerevisiae deletion strains, locus YDR388W, hits give low values) was 0.0787 (active). For the same molecule, the normalized growth (S. cerevisiae deletion strains, locus YDR502C, strain sam2, hits give low values) was 0.079 (active), the normalized growth (S. cerevisiae deletion strains, locus YEL061C, strain CIN8, hits give low values) was 0.063 (active) and the normalized growth (S. cerevisiae deletion strains, locus YER110C, hits give low values) was 0.112 (active). For the same molecule, the normalized growth (S. cerevisiae deletion strains, locus YER155C, strain BEM2, hits give low values) was 0.097 (active), the normalized growth (S. cerevisiae deletion strains, locus YER167W, strain BCK2, hits give low values) was 0.0563 (active) and the normalized growth (S. cerevisiae deletion strains, locus YGL078C, strain dbp3, hits give low values) was 0.111 (active). For the same molecule, the normalized growth (S. cerevisiae deletion strains, locus YGL086W, strain mad1, hits give low values) was 0.0673 (active), the normalized growth (S. cerevisiae deletion strains, locus YGL248W, strain PDE1, hits give low values) was 0.0531 (active) and the normalized growth (S. cerevisiae deletion strains, locus YGR078C, strain PAC10, hits give low values) was 0.0703 (active). The normalized growth (S. cerevisiae deletion strains, locus YGR135W, strain pre9, hits give low values) was 0.0937 (active), the normalized growth (S. cerevisiae deletion strains, locus YGR229C, strain SMI1, hits give low values) was 0.0699 (active) and the normalized growth (S. cerevisiae deletion strains, locus YGR252W, strain gcn5, hits give low values) was 0.179 (active). The normalized growth (S. cerevisiae deletion strains, locus YHR030C, strain SLT2, hits give low values) was 0.0565 (active), the normalized growth (S. cerevisiae deletion strains, locus YHR079C, strain IRE1 (second series), hits give low values) was 0.0811 (active) and the normalized growth (S. cerevisiae deletion strains, locus YHR094C, strain hxt1, hits give low values) was 0.0819 (active). The normalized growth (S. cerevisiae deletion strains, locus YHR129C, strain ARP1, hits give low values) was 0.0647 (active), the normalized growth (S. cerevisiae deletion strains, locus YHR200W, strain rpn10, hits give low values) was 0.101 (active) and the normalized growth (S. cerevisiae deletion strains, locus YIL066C, strain RNR3, hits give low values) was 0.054 (active). The normalized growth (S. cerevisiae deletion strains, locus YIL073C, strain SPO22, hits give low values) was 0.128 (active), the normalized growth (S. cerevisiae deletion strains, locus YIL125W, strain kgd1, hits give low values) was 0.14 (active) and the normalized growth (S. cerevisiae deletion strains, locus YIR030C, strain dcg1, hits give low values) was 0.0795 (active). For the same molecule, the normalized growth (S. cerevisiae deletion strains, locus YJL095W, strain BCK1, hits give low values) was 0.0549 (active), the normalized growth (S. cerevisiae deletion strains, locus YJL134W, strain LCB3, hits give low values) was 0.0651 (active) and the normalized growth (S. cerevisiae deletion strains, locus YJL168C, strain set2, hits give low values) was 0.0832 (active). For the same molecule, the normalized growth (S. cerevisiae deletion strains, locus YJL187C, strain SWE1 (second series), hits give low values) was 0.0603 (active), the normalized growth (S. cerevisiae deletion strains, locus YJR043C, strain POL32, hits give low values) was 0.0763 (active) and the normalized growth (S. cerevisiae deletion strains, locus YJR075W, strain HOC1, hits give low values) was 0.0813 (active). For the same molecule, the normalized growth (S. cerevisiae deletion strains, locus YKL009W, strain mrt4, hits give low values) was 0.4 (active), the normalized growth (S. cerevisiae deletion strains, locus YKL068W, hits give low values) was 0.178 (active) and the normalized growth (S. cerevisiae deletion strains, locus YKL085W, strain MDH1 (second series), hits give low values) was 0.126 (active). For the same molecule, the normalized growth (S. cerevisiae deletion strains, locus YKL085W, strain MDH1, hits give low values) was 0.126 (active), the normalized growth (S. cerevisiae deletion strains, locus YKL190W, strain CNB1, hits give low values) was 0.0509 (active) and the normalized growth (S. cerevisiae deletion strains, locus YKR001C, strain vps1, hits give low values) was 0.0897 (active). The normalized growth (S. cerevisiae deletion strains, locus YLR039C, strain RIC1, hits give low values) was 0.191 (active), the normalized growth (S. cerevisiae deletion strains, locus YLR058C, strain SHM2, hits give low values) was 0.0587 (active) and the normalized growth (S. cerevisiae deletion strains, locus YLR102C, strain apc9, hits give low values) was 0.0876 (active). The normalized growth (S. cerevisiae deletion strains, locus YLR262C, strain YPT6, hits give low values) was 0.23 (active), the normalized growth (S. cerevisiae deletion strains, locus YLR268W, strain sec22, hits give low values) was 0.0794 (active) and the normalized growth (S. cerevisiae deletion strains, locus YLR330W, strain CHS5, hits give low values) was 0.0657 (active). The normalized growth (S. cerevisiae deletion strains, locus YLR342W, strain FKS1 (second series), hits give low values) was 0.0856 (active), the normalized growth (S. cerevisiae deletion strains, locus YLR371W, strain rom2, hits give low values) was 0.0813 (active) and the normalized growth (S. cerevisiae deletion strains, locus YLR418C, strain cdc73, hits give low values) was 0.127 (active). For the same molecule, the normalized growth (S. cerevisiae deletion strains, locus YML016C, strain PPZ1, hits give low values) was 0.0591 (active), the normalized growth (S. cerevisiae deletion strains, locus YML032C, strain rad52, hits give low values) was 0.104 (active) and the normalized growth (S. cerevisiae deletion strains, locus YML124C, strain tub3, hits give low values) was 0.0796 (active). For the same molecule, the normalized growth (S. cerevisiae deletion strains, locus YMR078C, strain ctf18, hits give low values) was 0.101 (active), the normalized growth (S. cerevisiae deletion strains, locus YMR223W, strain ubp8, hits give low values) was 0.0885 (active) and the normalized growth (S. cerevisiae deletion strains, locus YMR263W, strain SAP30, hits give low values) was 0.108 (active). The normalized growth (S. cerevisiae deletion strains, locus YMR307W, strain GAS1, hits give low values) was 0.129 (active), the normalized growth (S. cerevisiae deletion strains, locus YNL067W, strain RPL9B, hits give low values) was 0.0623 (active) and the normalized growth (S. cerevisiae deletion strains, locus YNL128W, strain TEP1, hits give low values) was 0.0794 (active). For the same molecule, the normalized growth (S. cerevisiae deletion strains, locus YNL153C, strain GIM3, hits give low values) was 0.0592 (active), the normalized growth (S. cerevisiae deletion strains, locus YNL233W, strain BNI4, hits give low values) was 0.0673 (active) and the normalized growth (S. cerevisiae deletion strains, locus YNL250W, strain rad50, hits give low values) was 0.133 (active). The normalized growth (S. cerevisiae deletion strains, locus YNL271C, strain bni1, hits give low values) was 0.114 (active), the normalized growth (S. cerevisiae deletion strains, locus YNL298W, strain CLA4, hits give low values) was 0.0847 (active) and the normalized growth (S. cerevisiae deletion strains, locus YNL307C, strain MCK1, hits give low values) was 0.0726 (active). For the same molecule, the normalized growth (S. cerevisiae deletion strains, locus YNL322C, strain KRE1, hits give low values) was 0.0639 (active), the normalized growth (S. cerevisiae deletion strains, locus YNR052C, strain pop2, hits give low values) was 0.0915 (active) and the normalized growth (S. cerevisiae deletion strains, locus YOL006C, strain TOP1, hits give low values) was 0.104 (active). For the same molecule, the normalized growth (S. cerevisiae deletion strains, locus YOL012C, strain htz1) was 0.208, the normalized growth (S. cerevisiae deletion strains, locus YOL147C, strain pex11, hits give low values) was 0.0687 (active) and the normalized growth (S. cerevisiae deletion strains, locus YOR061W, strain CKA2, hits give low values) was 0.077 (active). For the same molecule, the normalized growth (S. cerevisiae deletion strains, locus YOR069W, strain VPS5, hits give low values) was 0.0662 (active), the normalized growth (S. cerevisiae deletion strains, locus YOR136W, strain idh2, hits give low values) was 0.0938 (active) and the normalized growth (S. cerevisiae deletion strains, locus YOR144C, strain elg1, hits give low values) was 0.076 (active). The normalized growth (S. cerevisiae deletion strains, locus YOR184W, strain ser1, hits give low values) was 0.094 (active), the normalized growth (S. cerevisiae deletion strains, locus YOR316C, strain cot1, hits give low values) was 0.0765 (active) and the normalized growth (S. cerevisiae deletion strains, locus YPL055C, strain LGE1, hits give low values) was 0.0913 (active). For the same molecule, the normalized growth (S. cerevisiae deletion strains, locus YPL241C, strain CIN2, hits give low values) was 0.0643 (active), the normalized growth (S. cerevisiae deletion strains, locus YPR119W, strain clb2, hits give low values) was 0.0897 (active) and the normalized growth (S. cerevisiae deletion strains, locus YPR141C, strain kar3, hits give low values) was 0.24 (active). The normalized growth (S. cerevisiae deletion strains, locus YPR163C, strain tif3, hits give low values) was 0.0819 (active), the normalized growth (S. cerevisiae deletion strains, locus YPR167C, strain met16, hits give low values) was 0.0807 (active) and the normalized growth (S. cerevisiae deletion strains, strain wtn01, hits give low values) was 0.1 (active). For the same molecule, the normalized growth (S. cerevisiae strains, strain wild type, hits give low values) was 0.0558 (active).
